These results are taken from PubChem BioAssay.

The source made the active and inactive calls. Unless noted, how the calls were made is not given here.

Experiment [1] concerns XIP peptide (Xip251-270) binding. The experiment is described as follows: small-molecule binders of XIP peptide, primary screen, biochemical, small-molecule microarray, fluorescence 635/667 nm, 0.1 µg/mL protein (AID 1182). The note with it: fluorescent protein binding, 635 nm, higher = more signal, called active from +8 up or from −8 down.
For a further experiment, the system named is XIP peptide (Xip251-270). The experiment is described as follows: small-molecule binders of XIP peptide, primary screen, biochemical, small-molecule microarray, fluorescence 635/667 nm, 0.5 µg/mL protein (AID 1183). To be noted: small-molecule microarray binding, fluorescence 635 nm; higher = more signal.
A short description of experiment [2]: Plasmodium falciparum growth inhibition, primary screen, strain 3D7, DAPI fluorescence, 100 nL (AID 1184).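 Further: parasites grown inside human red blood cells in medium with human serum.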 To be noted: P. falciparum 3D7 growth, 3 d, higher = more signal.
For experiment [3], the target named is Homeobox protein Hox-A13 (Mus musculus) (UniProt Q62424). The experiment is described as follows: inhibitors of HoxA13-DNA binding, primary screen, biochemical, fluorescence polarization, labeled oligonucleotide (AID 1185). The note with it: 15 min, higher = more signal, called active from +8 up or from −8 down. For orientation: In fluorescence polarisation assays a small probe gives low polarisation when free and higher when bound to something large.

A short description of experiment [4]: inhibitors of hydroxyurea-induced Chk1 phosphorylation, primary screen, imaging, HeLa, phospho-Chk1 antibody, percent positive cells (AID 1186). To be noted: hydroxyurea-induced phospho-Chk1 immunofluorescence imaging, higher = more signal.
Experiment [5] can be described thus: inhibitors of hydroxyurea-induced Chk1 phosphorylation, primary screen, imaging, HeLa, phospho-Chk1 nuclear intensity (AID 1187). The note with it: hydroxyurea-induced phospho-Chk1 immunofluorescence imaging, higher = more signal.

Chain of Homeobox protein Hox-A13 (Mus musculus) (Q62424 whole entry, looked up): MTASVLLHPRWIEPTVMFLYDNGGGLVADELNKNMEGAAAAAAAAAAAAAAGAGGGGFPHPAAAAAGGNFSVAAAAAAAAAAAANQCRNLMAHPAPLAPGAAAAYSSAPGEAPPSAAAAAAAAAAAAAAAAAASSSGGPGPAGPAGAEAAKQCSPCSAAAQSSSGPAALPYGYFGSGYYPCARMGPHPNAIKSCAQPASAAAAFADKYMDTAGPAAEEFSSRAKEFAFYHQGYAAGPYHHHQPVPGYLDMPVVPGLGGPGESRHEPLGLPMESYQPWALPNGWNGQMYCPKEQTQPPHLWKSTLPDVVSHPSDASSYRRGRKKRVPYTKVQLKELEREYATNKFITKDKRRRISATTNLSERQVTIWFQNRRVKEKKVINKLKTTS

On to `O=C(NCCN1CCOCC1)[C@@H]1c2ccccc2C(=O)N(CC23CC4CC(CC(C4)C2)C3)[C@H]1c1ccc(CO)cc1`, for which the composite z-score in experiment [1] was 0.238 (inactive); in the experiment with XIP peptide (Xip251-270), 0.771. The z-score in experiment [2] was -1.32; in experiment [3], -5.14 (inactive); in experiment [4], 0.333 (inactive); in experiment [5] it was 0.707 (inactive).

As for `CN1C(=O)C2C=CC(C(O)c3ccc(I)cc3)N(N(c3ccccc3)c3ccccc3)C2C1=O` (stereo not drawn), the composite z-score was 0.157 (inactive) in experiment [1] and 0.348 in the experiment with XIP peptide (Xip251-270). Moreover, the z-score in experiment [2] was 0.387; in experiment [3] it was -1.5 (inactive); in experiment [4], -0.839 (inactive); in experiment [5], -1.1 (inactive).

In the case of `CC[C@@H](O[Si](C#C[Si](C(C)C)(C(C)C)C(C)C)(C(C)C)C(C)C)c1cn([C@H](CO)Cc2ccccc2)nn1`, the composite z-score is -0.0433 (inactive) in experiment [1] and 0.411 in the experiment on XIP peptide (Xip251-270). Further, the z-score in experiment [2] was -0.348; in experiment [3], -1.31 (inactive); in experiment [4], -0.058 (inactive); in experiment [5], -0.0008 (inactive).

Take `C=CC[C@H](O)c1ccc(O)c2ccccc12`: the composite z-score in experiment [1] was 0.0693 (inactive); in the experiment with XIP peptide (Xip251-270), 0.512. For the same compound, the z-score was -1.36 in experiment [2], -2.1 (inactive) in experiment [3], 0.835 (inactive) in experiment [4] and 1.01 (inactive) in experiment [5].

On to `COC(=O)C1(CC(C)C)C=C2C(=C(C)C(=O)C2C)CN1` (stereo not drawn), for which the composite z-score was -0.583 (inactive) in experiment [1] and 0.992 with XIP peptide (Xip251-270). Also, the z-score is 0.51 in experiment [2], -4.02 (inactive) in experiment [3], 0.886 (inactive) in experiment [4] and 0.911 (inactive) in experiment [5].

In the case of `Cc1ccc(S(=O)(=O)N2[C@@H](c3ccccc3)C(C(=O)O)=CC[C@H]2c2ccc(F)cc2)cc1`, the composite z-score in experiment [1] is -0.311 (inactive); in the experiment on XIP peptide (Xip251-270), -0.0114. The z-score in experiment [2] is -0.204; in experiment [3], -5.57 (inactive); in experiment [4], 0.388 (inactive); in experiment [5], 0.391 (inactive).

As to `C=C1C(=O)C=C2CN(C(=O)c3ccccc3)[C@@](Cc3ccc(F)cc3)(C(=O)OC)[C@@H]12`, the composite z-score in experiment [1] was 0.741 (inactive); with XIP peptide (Xip251-270), 0.459. The z-score in experiment [2] was -1.59; in experiment [3] it was -4.76 (inactive); in experiment [4], -2.23 (inactive); in experiment [5] it was -3.76 (inactive).

For the compound `CN1C(=O)C2C=CC(C(O)COCc3ccccc3)N(Nc3ccc([N+](=O)[O-])cc3[N+](=O)[O-])C2C1=O` (stereo not drawn), the composite z-score was 0.649 (inactive) in experiment [1] and 0.544 in the experiment with XIP peptide (Xip251-270). Besides, the z-score is 0.391 in experiment [2], -4.41 (inactive) in experiment [3], -0.589 (inactive) in experiment [4] and -0.803 (inactive) in experiment [5].

For the compound `CC[C@@H](O[Si](C#C[Si](C(C)C)(C(C)C)C(C)C)(C(C)C)C(C)C)c1cn(Cc2cccc(Cl)c2)nn1`, the composite z-score is 0.242 (inactive) in experiment [1] and -0.0319 in the experiment on XIP peptide (Xip251-270). The z-score in experiment [2] was 0.163; in experiment [3], 0.335 (inactive); in experiment [4] it was 0.212 (inactive); in experiment [5], -0.0184 (inactive).

`Cc1ccc(S[C@]2(C(=O)NC(C)C)CC(=O)N(Cc3ccccc3)[C@@H]2c2ccc(CO)cc2I)cc1`: the results for the composite z-score (in experiment [1]; with XIP peptide (Xip251-270)) were 1.69 (inactive) and -0.304, respectively. Besides, the z-score in experiment [2] is -0.158; in experiment [3] it was -3.33 (inactive); in experiment [4], -0.641 (inactive); in experiment [5], -0.268 (inactive).

With `COC(=O)[C@@]1(Cc2ccccc2)[C@H]2c3cc(C(=O)N(C)C)n(Cc4nc5ccccc5[nH]4)c3C[C@H]2CN1C(=O)c1ccccc1`, the composite z-score in experiment [1] was 0.857 (inactive); in the experiment with XIP peptide (Xip251-270) it was 0.784. Also, the z-score is -0.542 in experiment [2], -1.6 (inactive) in experiment [3], -0.283 (inactive) in experiment [4] and 0.0294 (inactive) in experiment [5].

In the case of `COC(=O)[C@@]1(Cc2ccc(OC)cc2)[C@H]2c3cc(C(=O)N(C)C)n(Cc4c(CO)[nH]cc(C)c4=O)c3C[C@H]2CN1C(=O)c1ccccc1`, the composite z-score in experiment [1] is -0.582 (inactive); with XIP peptide (Xip251-270), 0.349. The z-score in experiment [2] is -0.116; in experiment [3], -3.64 (inactive); in experiment [4], 0.54 (inactive); in experiment [5] it was 0.376 (inactive).

Consider `C[C@]1(C(=O)NC2CC2)c2ccccc2C(=O)N(Cc2cc(F)cc(C(F)(F)F)c2)[C@H]1c1ccc(CO)cc1`, for which the composite z-score in experiment [1] is 0.431 (inactive); in the experiment on XIP peptide (Xip251-270) it was 0.883. The z-score in experiment [2] is 0.0713; in experiment [3] it was -3.51 (inactive); in experiment [4], 0.361 (inactive); in experiment [5], 0.529 (inactive).

Take `COCCCNC(=O)[C@@]1(Cc2ccccc2I)c2ccccc2C(=O)N(Cc2ccccc2C(F)(F)F)[C@H]1c1ccc(CO)cc1`: the results for the composite z-score (in experiment [1]; with XIP peptide (Xip251-270)) were 0.739 (inactive) and 0.854, respectively. The z-score in experiment [2] is -0.821; in experiment [3] it was -4.3 (inactive); in experiment [4], 0.0894 (inactive); in experiment [5], -0.0472 (inactive).

Turning to `CN1C(=O)C2C(C1=O)C1C=C(CCCO)C2C(C2CC2)N1C` (stereo not drawn), the composite z-score in experiment [1] is 0.58 (inactive); with XIP peptide (Xip251-270) it was 0.591. Moreover, the z-score is 0.119 in experiment [2], -6.6 (inactive) in experiment [3], -0.0182 (inactive) in experiment [4] and 0.162 (inactive) in experiment [5].

As for `C=CCNC(=O)[C@H]1[C@@H]2C(=O)O[C@@H](c3ccccc3)[C@@H](c3ccccc3)N2[C@@H](c2ccc(O)cc2)[C@]12C(=O)Nc1ccccc12`, the results for the composite z-score (in experiment [1]; with XIP peptide (Xip251-270)) were -0.067 (inactive) and 0.821, respectively. Besides, the z-score was 0.478 in experiment [2], -3.97 (inactive) in experiment [3], 0.0866 (inactive) in experiment [4] and 0.432 (inactive) in experiment [5].

Consider `C=C(CCCC)/C(=C/C[C@@H](OC(C)=O)c1cccc(OCCO)c1)c1cc(C(=O)OC)ccc1OC`, for which the composite z-score in experiment [1] is -0.234 (inactive); in the experiment on XIP peptide (Xip251-270), 0.826. In addition, the z-score in experiment [2] is -3.06; in experiment [3], -5.01 (inactive); in experiment [4], 0.496 (inactive); in experiment [5], 0.331 (inactive).

Regarding `COCCCNC(=O)[C@@]1(Cc2ccccc2I)c2ccccc2C(=O)N(Cc2ccccc2OC)[C@H]1c1ccc(CO)cc1`, the figures for the composite z-score (in experiment [1]; in the experiment with XIP peptide (Xip251-270)) were 1.02 (inactive) and 0.0714, respectively. Further, the z-score in experiment [2] was -1.07; in experiment [3], -4.88 (inactive); in experiment [4], -0.14 (inactive); in experiment [5] it was 0.04 (inactive).
